Measurements reported in PubChem BioAssay.
Unmarked numbers belong to inactive results. The source made the active and inactive calls.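 The calls were made as follows, unless noted: active = growth inhibition above 50% at the single 2 µM test dose, taken to imply half-maximal potency below 2 µM; inactive = the rest.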

test system: not listed separately; test: antimalarial activity against Dd2 strain (AID 2302);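 also: 0% = DMSO untreated growth and 100% = chloroquine plus artemisinin killed control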; settings: P. falciparum Dd2 in RBCs, LDH growth readout, 72 h; at 2 µM; active compounds read high

| SMILES | growth inhibition |
| --- | --- |
| CC(C)(C)c1ccc(Cc2cccc3nc(N)nc(N)c23)cc1 | 51% (active) |
| CCn1c(O)c(N=NC(=S)N2CCCC2)c2ccccc21 | 9% |
| CCOC(=O)c1nc2ccc(SC3CCCCC3)cn2c1Br | 3% |
| CCCCOc1c(CCNCCCCNCCc2cc(OC)c3ccccc3c2OCCCC)cc(OC)c2ccccc12 | 47% |
| CCOc1cc(Cc2cnc(N)nc2N)ccc1OC | -4% |
| Cc1nc(N)nc(N)c1-c1ccc(Br)c(Br)c1 | 1% |
| CCCOc1cc2c(cc1OCCC)C(C=Cc1ccc(Cl)cc1Cl)=NC(C)C2 (stereo not drawn) | 75% (active) |
| COc1ccc(OC)c(CC2c3ccc(Br)c(O)c3CCN2C)c1 (stereo not drawn) | 97% (active) |
| COc1cc(Cc2cnc3nc(N)nc(N)c3c2C)cc(OC)c1OC | 98% (active) |
| Cc1nc(NCc2ccccc2)cc(Nc2cc(NCc3ccccc3)nc(C)n2)n1 | 32% |
| CCc1nc(N)nc(N)c1-c1ccc2c(c1)CCCC2 | -5% |
| Cc1[nH]c(C)c(-c2ccc(Oc3ccc(Cl)cc3)cc2)c(=O)c1Cl | 16% |
| Cc1c(C(C)(C)C)ccc2nc(N)nc(N)c12 | -2% |
| COc1cc(Cc2cnc(N)nc2N)cc(OCCCCNS(=O)(=O)C(F)(F)F)c1OC | -5% |
| Nc1nc(N)c2cc(Cc3ccc([N+](=O)[O-])cc3)cnc2n1 | -3% |
| CCC(C)c1cnc2nc(N)nc(N)c2c1C (stereo not drawn) | 1% |
| NC(N)=NC(=O)Nc1ccc(Cl)c([N+](=O)[O-])c1 | 9% |
| CCCc1cc(OC)c(CC2c3cc(O)c(Cl)cc3C(c3ccccc3)CN2C)cc1OC (stereo not drawn) | 100% (active) |
| CC1CN=C(c2ccc(NC(=O)Nc3ccc(C4=NCC(C)N4)cc3)cc2)N1 (stereo not drawn) | 67% (active) |
| Oc1c(CNC2CCCCC2)cc(Cl)c2ccccc12 | 101% (active) |

| SMILES | growth inhibition |
| --- | --- |
| Cc1[nH]c(C)c(-c2ccc(Oc3ccc(Cl)c(Cl)c3)cc2)c(=O)c1Br | 96% (active) |
| CC(C)(C)c1ccc(-c2nc3c(ccc4nc(N)nc(N)c43)[nH]2)cc1 | 101% (active) |
| Nc1nc(N)c2c(n1)CCc1cc(Br)ccc1-2 | 4% |
| CCN(C)C(=O)n1ncc2c3c(N)nc(N)nc3ccc21 | 0% |
| Cc1nc2nc(N)nc(N)c2c(C)c1Cc1ccc(N)cc1 | -2% |
| Nc1nc(N)c2c(ccc3c2cnn3Cc2cccnc2)n1 | 96% (active) |
| Cc1[nH]c(C)c(-c2ccc(Oc3cc(Cl)cc(Cl)c3)cc2)c(=O)c1Br | 97% (active) |
| COc1ccc(OC)c(Cc2c(C)nc3nc(N)nc(N)c3c2C)c1 | 0% |
| CCCCc1cc(Cc2cnc(N)nc2N)cc(OC)c1OC | -1% |
| CC(C)c1ccc2c(c1)C(=O)c1ccc(C(=O)O)cc1S2(=O)=O | 83% (active) |
| CCCCNCCOc1ccc(-c2nc(-c3ccccc3)c(-c3ccccc3)[nH]2)cc1 | 34% |
| Nc1nc(Cc2ccc(Cl)cc2)nc(Cc2ccc(Cl)cc2)n1 | -2% |
| Cc1cc(=O)c(-c2ccc(Oc3ccc(OC(F)(F)F)cc3)cc2)c(C)[nH]1 | 61% (active) |
| CC(C)CNc1nc(N)nc2ccc3c(ccn3CC(C)C)c12 | 51% (active) |
| CC(=O)Oc1c(Br)c(C)nc(C)c1-c1ccc(Oc2ccc(OC(F)(F)F)cc2)cc1 | 97% (active) |
| FC(F)(F)c1ccc2c(NCCCNc3ccnc4cc(C(F)(F)F)ccc34)ccnc2c1 | 101% (active) |
| CCNCCCC(C)Nc1ccnc2cc(Cl)ccc12 (stereo not drawn) | -3% |
| CCCN(c1ccc(O)c(CN2CCCCC2)c1)c1ccc([N+](=O)[O-])cn1 | 96% (active) |
| CCOC(=O)c1c(-c2ccccc2)c(C(=O)OCC)n2ccccc12 | 70% (active) |

target: L-lactate dehydrogenase (Plasmodium falciparum (isolate CDC / Honduras)) (UniProt Q27743); test: PfLDH activity inhibition – cell lysate, 3D7 strain, counter-screen for P. falciparum growth inhibition project (AID 2304; call rule not given here;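 also: 0% = vehicle and 100% = reference inhibitor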); settings: P. falciparum 3D7 crude extract, LDH APAD/NBT absorbance; at 2 µM; active compounds read high
Sequence (Q27743 whole entry, looked up): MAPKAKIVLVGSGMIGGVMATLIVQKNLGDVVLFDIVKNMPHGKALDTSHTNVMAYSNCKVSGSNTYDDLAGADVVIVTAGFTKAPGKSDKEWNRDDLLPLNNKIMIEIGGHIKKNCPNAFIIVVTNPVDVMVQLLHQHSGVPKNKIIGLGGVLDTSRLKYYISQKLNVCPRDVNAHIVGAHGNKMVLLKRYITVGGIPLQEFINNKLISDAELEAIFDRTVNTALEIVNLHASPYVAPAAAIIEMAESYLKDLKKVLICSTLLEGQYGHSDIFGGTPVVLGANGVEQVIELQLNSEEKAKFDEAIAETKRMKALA

| SMILES | inhibition [%] |
| --- | --- |
| CC(C)(C)c1ccc(Cc2cccc3nc(N)nc(N)c23)cc1 | 4 |
| CCn1c(O)c(N=NC(=S)N2CCCC2)c2ccccc21 | 4 |
| CCOC(=O)c1nc2ccc(SC3CCCCC3)cn2c1Br | 3 |
| CCCCOc1c(CCNCCCCNCCc2cc(OC)c3ccccc3c2OCCCC)cc(OC)c2ccccc12 | 7 |
| CCOc1cc(Cc2cnc(N)nc2N)ccc1OC | -1 |
| Cc1nc(N)nc(N)c1-c1ccc(Br)c(Br)c1 | -2 |
| CCCOc1cc2c(cc1OCCC)C(C=Cc1ccc(Cl)cc1Cl)=NC(C)C2 (stereo not drawn) | -5 |
| COc1ccc(OC)c(CC2c3ccc(Br)c(O)c3CCN2C)c1 (stereo not drawn) | -7 |
| COc1cc(Cc2cnc3nc(N)nc(N)c3c2C)cc(OC)c1OC | 1 |
| Cc1nc(NCc2ccccc2)cc(Nc2cc(NCc3ccccc3)nc(C)n2)n1 | 8 |
| CCc1nc(N)nc(N)c1-c1ccc2c(c1)CCCC2 | -5 |
| Cc1[nH]c(C)c(-c2ccc(Oc3ccc(Cl)cc3)cc2)c(=O)c1Cl | -3 |
| Cc1c(C(C)(C)C)ccc2nc(N)nc(N)c12 | -1 |
| COc1cc(Cc2cnc(N)nc2N)cc(OCCCCNS(=O)(=O)C(F)(F)F)c1OC | 7 |
| Nc1nc(N)c2cc(Cc3ccc([N+](=O)[O-])cc3)cnc2n1 | -2 |
| CCC(C)c1cnc2nc(N)nc(N)c2c1C (stereo not drawn) | -3 |
| NC(N)=NC(=O)Nc1ccc(Cl)c([N+](=O)[O-])c1 | -8 |
| CCCc1cc(OC)c(CC2c3cc(O)c(Cl)cc3C(c3ccccc3)CN2C)cc1OC (stereo not drawn) | 4 |
| CC1CN=C(c2ccc(NC(=O)Nc3ccc(C4=NCC(C)N4)cc3)cc2)N1 (stereo not drawn) | 0 |
| Oc1c(CNC2CCCCC2)cc(Cl)c2ccccc12 | 0 |

| SMILES | inhibition [%] |
| --- | --- |
| Cc1[nH]c(C)c(-c2ccc(Oc3ccc(Cl)c(Cl)c3)cc2)c(=O)c1Br | -1 |
| CC(C)(C)c1ccc(-c2nc3c(ccc4nc(N)nc(N)c43)[nH]2)cc1 | 1 |
| Nc1nc(N)c2c(n1)CCc1cc(Br)ccc1-2 | 6 |
| CCN(C)C(=O)n1ncc2c3c(N)nc(N)nc3ccc21 | 6 |
| Cc1nc2nc(N)nc(N)c2c(C)c1Cc1ccc(N)cc1 | -4 |
| Nc1nc(N)c2c(ccc3c2cnn3Cc2cccnc2)n1 | 0 |
| Cc1[nH]c(C)c(-c2ccc(Oc3cc(Cl)cc(Cl)c3)cc2)c(=O)c1Br | -6 |
| COc1ccc(OC)c(Cc2c(C)nc3nc(N)nc(N)c3c2C)c1 | -2 |
| CCCCc1cc(Cc2cnc(N)nc2N)cc(OC)c1OC | 3 |
| CC(C)c1ccc2c(c1)C(=O)c1ccc(C(=O)O)cc1S2(=O)=O | -4 |
| CCCCNCCOc1ccc(-c2nc(-c3ccccc3)c(-c3ccccc3)[nH]2)cc1 | -5 |
| Nc1nc(Cc2ccc(Cl)cc2)nc(Cc2ccc(Cl)cc2)n1 | 2 |
| Cc1cc(=O)c(-c2ccc(Oc3ccc(OC(F)(F)F)cc3)cc2)c(C)[nH]1 | 0 |
| CC(C)CNc1nc(N)nc2ccc3c(ccn3CC(C)C)c12 | -7 |
| CC(=O)Oc1c(Br)c(C)nc(C)c1-c1ccc(Oc2ccc(OC(F)(F)F)cc2)cc1 | -4 |
| FC(F)(F)c1ccc2c(NCCCNc3ccnc4cc(C(F)(F)F)ccc34)ccnc2c1 | 3 |
| CCNCCCC(C)Nc1ccnc2cc(Cl)ccc12 (stereo not drawn) | 0 |
| CCCN(c1ccc(O)c(CN2CCCCC2)c1)c1ccc([N+](=O)[O-])cn1 | 4 |
| CCOC(=O)c1c(-c2ccccc2)c(C(=O)OCC)n2ccccc12 | -1 |
